High-throughput results (PubChem BioAssay)
The list is not random: actives were taken first. Their share in the collection is about 10%.
GLA spleen mod: alpha-galactosidase A (human) modulation. P06280. Potency, µM (top dose mostly 80 µM), for inactives: at the top dose activity change, negative = inhibition, hits mostly inhibitors. hit rate 0.008% among 240,000. human spleen homogenate, 4MU-alpha-Gal fluorescence, 40 min. AID 2107;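 note: potency is the fitted concentration of half-maximal effect; 0% = enzyme with vehicle and -100% = no enzyme basal signal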
Target sequence (P06280 32-429 limits assumed): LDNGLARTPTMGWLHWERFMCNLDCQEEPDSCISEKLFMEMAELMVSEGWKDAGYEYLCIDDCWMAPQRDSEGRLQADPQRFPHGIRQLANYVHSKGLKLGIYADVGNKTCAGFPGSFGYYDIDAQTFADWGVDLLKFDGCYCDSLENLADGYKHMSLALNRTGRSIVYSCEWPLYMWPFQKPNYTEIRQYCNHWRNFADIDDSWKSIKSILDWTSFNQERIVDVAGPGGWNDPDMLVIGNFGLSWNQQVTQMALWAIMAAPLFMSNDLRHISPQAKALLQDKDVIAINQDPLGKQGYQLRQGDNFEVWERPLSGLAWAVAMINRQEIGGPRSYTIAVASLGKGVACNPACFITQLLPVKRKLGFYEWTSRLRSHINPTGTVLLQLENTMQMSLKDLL
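Fluorogenic readout (Ex 365/Em 440 nm) of 4-methylumbelliferone released from 1 mM 4-MU-alpha-galactoside by spleen homogenate, 40 min at 37C, pH 5.0. Data normalized to no-enzyme and enzyme controls; Hill-equation AC50 from compound titrations.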
PNC inhibitor: perinucleolar compartment assembly inhibition. AID 2417. activity change (PNC), negative = inhibition, % at 10 µM. PC3M PTB-GFP, PNC prevalence imaging, 16 h; active compounds read low. hit rate 3.1% among 140,000;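 active = readout at or below -70, meaning at least 70% loss of cells showing the perinucleolar compartment, a nuclear body marking cancer cells; inconclusive = readout between -30 and a set limit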;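 note: plate controls were DMSO wells for no effect and camptothecin positive control wells for full effect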
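Read-out is percentage of cells bearing a perinucleolar compartment, from automated 20x imaging of fixed, Hoechst-stained PC3M PTB-GFP cells. Cells were seeded 4 h, then exposed 16 h to compound (23 nl of library stock) in duplicate plates.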
HPGD block: HPGD (human) dehydrogenase inhibition | hit rate 4.3% among 150,000 | purified HPGD, NADH fluorescence kinetic, PGE2 substrate | Potency, µM, for the others: at the highest dose activity change, negative = inhibition, usual class: inhibitors | AID 894 | P15428; active = well fitted inhibition curve with a large enough effect, not every such curve was filed as active; inconclusive = small, poorly fitted or top-dose-only effect, or another doubt; inactive = no such curve, though single readings can be large or run the other way; note: potency is the fitted concentration of half-maximal effect
Target sequence (P15428 whole entry, looked up): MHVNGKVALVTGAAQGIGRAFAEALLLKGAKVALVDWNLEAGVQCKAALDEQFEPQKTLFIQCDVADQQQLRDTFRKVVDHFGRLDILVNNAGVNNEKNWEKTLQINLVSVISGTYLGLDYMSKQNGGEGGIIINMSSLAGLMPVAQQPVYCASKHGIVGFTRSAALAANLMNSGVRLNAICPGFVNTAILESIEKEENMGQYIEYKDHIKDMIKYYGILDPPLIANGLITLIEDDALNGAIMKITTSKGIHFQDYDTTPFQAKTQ
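20 nM HPGD preincubated 15 min at room temperature with compound in 50 mM Tris-HCl pH 8, 0.01% Tween 20. Started with 1 mM NAD+ and 30 uM prostaglandin E2; NADH fluorescence (360/450 nm) read 5 times over 30-s intervals, last minus first.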
ALOX12 inhib: blocks human 12-lipoxygenase activity; hit rate 0.12% among 150,000; purified 12-hLO, xylenol orange hydroperoxide absorbance; AID 1452; Potency, µM (top dose mostly 57.1 µM), for inactives: at the top dose activity change, negative = inhibition, hits mostly inhibitors; P18054; note: potency is the fitted concentration of half-maximal effect; nearly all actives have a fitted effect of over 55% in size
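Purified human 12hLO (150 nM final) was preincubated with compounds for 15 min at room temperature in 25 mM Hepes pH 7.0, 0.01% Triton X-100, then reacted with 40 uM arachidonic acid for 30 min. Hydroperoxide was detected with ferrous iron/xylenol orange.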
ALDH1A1 inh: blocks purified human ALDH1A1 activity; Purified ALDH1A1, NADH fluorescence, propionaldehyde substrate; Potency, µM (series often up to 75.3 µM), for the others: at the highest dose activity, negative = inhibition, hits mostly inhibitors; hit rate 7.3% among 220,000; active = well fitted inhibition curve with a large enough effect, not every such curve was filed as active; inconclusive = small, poorly fitted or top-dose-only effect, or another doubt; inactive = no such curve, though single readings can be large or run the other way;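 note: potency is the fitted concentration of half-maximal effect; plate controls were no enzyme wells and a reference inhibitor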
GLA inh pH 4.5: blocks human alpha-galactosidase A at pH 4.5. 230,000 tested, under 10 active. purified enzyme, 4-MU-alpha-Gal fluorescence, pH 4.5. activity change, negative = inhibition, % at 105 µM. AID 1467;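 note: 0% = full activity with enzyme and -100% = basal without enzyme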
* marks the source's active call; other numbers are inactive results; ? = inconclusive; / = no result shown; [ ] = another dose, or the depositor's remark. Unless noted, calls come from the whole dose curve; as a rule, active = well fitted curve in the direction sought with a large enough effect; inconclusive = small, poorly fitted or top-dose-only effect, or another doubt; inactive = no such curve, though single readings can be large; an effect the other way counts as inactive or inconclusive. Unless noted, % is set by controls: 0 for no effect and ±100 for the full control effect.

SMILES	GLA spleen mod	PNC inhibitor	HPGD block	ALOX12 inhib	ALDH1A1 inh	GLA inh pH 4.5
c1ccc(CN=C2NN=C(c3cc4ccccc4o3)CS2)cc1	4%	-11	16µM*	-2%	28µM*	-6
COc1cc(S(=O)(=O)N(Cc2ccc(C)cc2)C2CCCCC2)ccc1-n1cnnn1	2%	19	-10%	-8%	?	-2
O=C(NCc1ccc2c(c1)OCO2)c1cccc2c1C(=O)N(C1CCCCC1)C2	-1%	1	-7%	2%	1%	0
COc1cccc(-c2cc(NCc3ccccc3OC)ncn2)c1	-19%	/	/	/	9%	/
O=S(=O)(c1cccc(Cl)c1Cl)N1CCCCC1	1%	10	-8%	-7%	-2%	2
Cc1cccc(C)c1N=C1SC(CC(=O)Nc2c(C)cccc2C)C(=O)N1CCc1ccccn1 (centres undefined)	0%	-112*	-6%	-1%	2%	7
CC1=NN(c2ccc([N+](=O)[O-])cc2)C(=O)C1[N+](=O)[O-] (centres undefined)	-2%	/	-24%	/	?	-13
O=C1NC(=S)N/C1=C/c1cc([N+](=O)[O-])ccc1O	-2%	31	?	-8%	5µM*	-10
COc1ccc2nc(NC(=O)c3ccc(NS(=O)(=O)c4cccs4)cc3)sc2c1	-1%	?	?	-2%	?	-6
CCCCNC(=O)c1ccccc1NC(=O)c1ccc2c(c1)OCO2	4%	/	/	/	0%	0
CCOc1ccc(Cn2c3ccc(OC)cc3c3nc4ccccc4nc32)cc1	0%	-89*	-15%	-1%	5%	0
COc1cc(/C=N/NC(=O)CCN2CCN(Cc3ccccc3)CC2)cc(OC)c1OC	-4%	14	?	3%	?	6
COc1ccccc1C(=O)COC(=O)CNS(=O)(=O)c1ccc(C)cc1	-3%	/	/	/	-3%	-4
CN(Cc1cnn(C)c1)C(=O)C1CCCCC1C(=O)O (centres undefined)	0%	22	2%	-1%	-7%	-2
CCOc1cc(C(=O)NCCN2CCOCC2)cc(OCC)c1OCC	-4%	-100*	-8%	7%	2%	-5
CCN(CC)C(=O)c1ccc2c3c(cccc13)C(=O)N(CCc1ccc(OC)c(OC)c1)C2=O	0%	-13	18µM*	-2%	-9%	4
CCC(C)(C)n1nnnc1C(C(C)C)N(CCN1CCOCC1)Cc1cc2cccc(C)c2[nH]c1=O (centres undefined)	-10%	-20	2%	3%	?	4
COc1ccc(C[C@@](C)(N)C(=O)O)cc1OC	0%[29.1 µM]	/	-1%	-3%[25.6 µM]	-13%[20.9 µM]	11
N[C@@H](Cn1cc(F)c(=O)[nH]c1=O)C(=O)O	11%	/	-8%	-3%	-5%	1
Cc1noc(C)c1COC(=O)CCCc1c[nH]c2ccccc12	-15%	6	?	-6%	14µM*	-11
Cc1cc(C)nc(NC(=O)CSc2nnnn2-c2ccccc2)n1	-6%	11	-5%	5%	7.1µM*	2
O=C(NC(=S)NNC(=O)c1ccc(Cl)cc1Cl)c1cccnc1	3%	?	?	-3%	24µM*	-3
CCOC(=O)N/N=C1/C[C@@H](O)[C@@H](O)[C@@H]2[C@@H]3C(=O)N(C[C@@H]4CCCO4)C(=O)[C@H]3CC[C@H]12	-2%[17.5 µM]	/	/	/	1%[13.5 µM]	/
Cc1cccc(NS(=O)(=O)c2ccc(Cl)c(C(=O)O)c2)c1	/	/	-9%	-3%	14%	/
O=c1nc2s/c(=C\c3ccc(-c4ccccc4[N+](=O)[O-])o3)c(=O)n2nc1-c1ccccc1	6%	?	7.9µM*	-19%	?	-3
SMILES	GLA spleen mod	PNC inhibitor	HPGD block	ALOX12 inhib	ALDH1A1 inh	GLA inh pH 4.5
CCn1c(CC(=O)Nc2cccc(OC)c2)nnc1SCC(=O)N1CCN(c2ccccc2)CC1	3%	-85*	1%	-4%	5%	-2
O=C(O)c1cccc(-c2ccc(/C=N/NC(=O)c3cccnc3)o2)c1	0%	-83*	?	-4%	?	6
CCc1cc(C(=O)c2ccc(OC)cc2)c(NC(=O)CCC(=O)O)s1	8%	/	/	/	6%	-4
O=C1CC(c2ccccc2)CCc2sccc2N1 (centres undefined)	-13%	12	25µM*	-1%	-4%	6
Fc1ccc(N2CCN(Cc3cn[nH]c3-c3ccccc3)CC2)cc1	-2%	/	/	/	14µM*	-10
CC(C)OCCCNC(=O)CNC(=O)c1ccc(Cl)c(Cl)c1	-8%	/	/	/	5%	3
O=c1cc(CSc2nnnn2-c2ccccc2)nc2scc(-c3ccccc3)n12	6%	?	-15%	8%	3.2µM*	5
Cc1nn(Cc2ccccc2)c2c1C(c1ccc(Cl)cc1)C(C#N)=C(N)O2 (centres undefined)	10%	?	1µM*	-9%	?	9
Cc1ccc(-n2c(N)c(C(=O)NCc3cccnc3)sc2=S)cc1	1%	-6	25µM*	-5%	?	-2
C=CCn1c(O)c(N=NC(=S)Nc2ccc(OC)c(Cl)c2)c2ccccc21	8%	-18	-19%	6%	22µM*	-2
CSc1sc(C)cc1/C=N/O	-9%	39	16µM*	-2%	-5%	2
Cc1ccc(C(=O)CSc2nnnn2-c2ccccc2)o1	4%	/	/	/	3.5µM*	2
COc1ccccc1CNC(=O)CSc1ccc(C)cc1	-7%	?	14µM*	-6%	1%	10
CCOC(=O)CC1Sc2ccccc2NC1=O (centres undefined)	-2%	15	-13%	-7%	1%	3
Cc1oc(-c2cc3c(cc2Cl)OCO3)nc1CN1CCCC(C(=O)N2CCOCC2)C1 (centres undefined)	9%	/	/	/	1µM*	3
COc1ccc(C(=O)NC(=S)N2CCCc3ccccc32)cc1OC	-5%	/	/	/	?	-10
COc1cc(C(=O)Nc2ccc3c(c2)Cc2cc(NC(=O)c4cc(OC)c(OC)c(OC)c4)ccc2-3)cc(OC)c1OC	2%	8	/	-2%	?	-2
COc1ccc(C(=O)CNc2ccc(C)cc2C)cc1	5%	/	/	/	/	-3
Cc1ccccc1-c1n[nH]c(=S)n1/N=C/c1c(C)nn(-c2ccccc2)c1C	6%	?	3.5µM*	1%	-4%	5
O=C1OCC2=C1C(c1ccc(F)cc1)CC(=O)N2c1ccccc1 (centres undefined)	1%	/	/	/	6%	0
O=c1[nH]nc(-c2ccccc2)c2ccccc12	0%	/	/	/	/	4
COC(=O)c1ccc(C(NC(=O)OCc2ccccc2)/C(F)=C/[C@@H](C)C(=O)NCc2cccnc2)cc1 (some centres undefined)	3%	/	-8%	-5%	-9%	-5
CC1CCN(c2c(NCc3ccc(C(=O)NCc4cccnc4)cc3)c(=O)c2=O)CC1	-11%	?	?	-8%	13%	4
